Assay results published in the supplement of paper PMC13380429.
Where a name gives a salt, the structure may show the parent alone. A number with no mark means an inactive call.

Tested on: Vero E6 infected with SARS-CoV-2
Assay: inhibition of SARS-CoV-2 cytopathic effect; higher = more antiviral protection, active = above 15
Conditions: 48 h

SMILES	inhibition of SARS-CoV-2 cytopathic effect (1 nM) [%]	inhibition of SARS-CoV-2 cytopathic effect (8.33 nM) [%]	inhibition of SARS-CoV-2 cytopathic effect (100 nM) [%]	inhibition of SARS-CoV-2 cytopathic effect (833.33 nM) [%]	inhibition of SARS-CoV-2 cytopathic effect (10000 nM)
CC(C)(C)NC(=O)N[C@H](C(=O)N1C[C@H]2[C@@H]([C@H]1C(=O)NC(CC1CCC1)C(=O)C(N)=O)C2(C)C)C(C)(C)C (stereo not given in full) [Boceprevir]	0.22	1.1	-0.28	-1.99	-0.53%
O=C(O)C1=CCCNC1 [guvacine]	2	5.07	3.21	6.87	6.39%
CO[C@@]1(NC(=O)Cc2cccs2)C(=O)N2C(C(=O)O)=C(COC(N)=O)CS[C@@H]21 [cefoxitin]	-0.07	-1.13	-0.89	0.12	1.09%
COc1ccc(S(=O)(=O)Nc2nc(-c3cccc([N+](=O)[O-])c3)cs2)cc1OC	2.08	4.04	7.06	0.79	-3.82%
CCCCCCCCCCCC1=C(O)C(=O)C=C(O)C1=O [embelin]	0.27	-0.22	-1.48	-2.76	-6.88%
NCCCCN(Cc1nc2ccccc2[nH]1)[C@H]1CCCc2cccnc21	-0.42	-1.96	0.37	-1.81	0.08%
COc1cc(C#N)ccc1S(=O)(=O)Nc1ccc2c(c1)cc(C)c(=O)n2C	-2.94	1.53	0.3	-4.02	-0.1%
CC(C)(C)Nc1nc(Nc2ccc(C(N)=O)cc2)cc(N)c1C#N	-1.51	-2.29	-0.39	-2.89	-1.36%
OCC(O)CN1CCN(c2ccccc2)CC1 (stereo not given) [dropropizine]	-2.5	-2.56	-2.71	-2.45	-3%
CN[C@@H]1[C@H](O[C@H]2[C@H](O[C@H]3[C@H](O)[C@@H](O)[C@H](N=C(N)N)[C@@H](O)[C@@H]3N=C(N)N)O[C@@H](C)[C@]2(O)C=O)O[C@@H](CO)[C@H](O)[C@H]1O [STREPTOMYCIN SULFATE [5mM; 10% aq DMSO + 5mM ethanolamine]]	-0.46	-1.64	-0.12	1.53	0.2%
Cc1ccc2c(c1)[C@]13CCCC[C@@H]1[C@H](C2)N(C)CC3 [dimemorfan]	0	0.39	0.04	1.02	0.98%
CO[C@H](C(=O)[C@@H](O)[C@@H](C)O)[C@@H]1Cc2cc3cc(O[C@H]4C[C@@H](O[C@H]5C[C@@H](O)[C@H](O)[C@@H](C)O5)[C@@H](O)[C@@H](C)O4)c(C)c(O)c3c(O)c2C(=O)[C@H]1O[C@H]1C[C@@H](O[C@H]2C[C@@H](O[C@H]3C[C@](C)(O)[C@H](O)[C@@H](C)O3)[C@H](O)[C@@H](C)O2)[C@H](O)[C@@H](C)O1 [plicamycin]	2.66	3.18	3.85	-3.43	-7.42%
CC(C)(C)C(=O)NCCCC(=O)O [pivagabine]	0.01	-1.15	-1.01	0.86	-0.03%
CC(C)Nc1nc2cc(Cl)c(Cl)cc2n1[C@H]1O[C@@H](CO)[C@H](O)[C@@H]1O [maribavir]	2	-0.5	0.22	-0.76	-2.15%
N#Cc1cnc2c(Cl)cc(NCc3cn(CCN4CCCCCC4)nn3)cc2c1Nc1ccc(F)c(Cl)c1 [cot-inhibitor-1]	-0.74	2.31	-0.11	-2.18	-14%
NC(=O)C[S+]([O-])C(c1ccccc1)c1ccccc1 (stereo not given)	-2.5	-3.65	-0.185	-1.01	-3.77%
CC(C)COC(=O)c1ccc(N)cc1 [isobutamben]	-0.32	-0.5	-1.06	-2.97	1.5%
COc1ccc(C(=O)Nc2c(Cl)cncc2Cl)cc1OC1CCCC1 [piclamilast]	-1.88	-0.22	0.16	-2.24	-0.91%
O=C(CCCN1CC=C(n2c(=O)[nH]c3ccccc32)CC1)c1ccc(F)cc1 [droperidol]	-0.89	3.34	0.3	-0.44	-2%

SMILES	inhibition of SARS-CoV-2 cytopathic effect (1 nM) [%]	inhibition of SARS-CoV-2 cytopathic effect (8.33 nM) [%]	inhibition of SARS-CoV-2 cytopathic effect (100 nM) [%]	inhibition of SARS-CoV-2 cytopathic effect (833.33 nM) [%]	inhibition of SARS-CoV-2 cytopathic effect (10000 nM)
CCNC(C)CN1CCc2c(c(=O)oc3ccccc23)C1 (stereo not given)	-2.32	0.86	-0.83	-0.78	-2.07%
O=[N+]([O-])c1cc2nc(O)c(O)nc2cc1[N+](=O)[O-]	-4.28	-0.96	-0.81	-1.99	0.49%
COC(=O)C1=CCCN(C)C1 [arecoline]	1.27	1.95	-1.54	-1.35	1.15%
N=C(N)c1cc2ccc(OC(=O)c3cccs3)cc2s1	1.66	1.86	2.63	-1.57	4.87%
Oc1c(Br)cc(Br)c2cccnc12 [broxyquinoline]	-1.46	2.01	-2.42	-2.35	-5.91%
Cc1cc(NC(=O)C2=C(O)c3ccccc3S(=O)(=O)N2C)no1 [isoxicam]	-3.86	-3.12	-4.12	-2.59	-0.72%
O=c1[nH]c2ccccc2n1CCCN1CCN(C(c2ccccc2)c2ccccc2)CC1 [oxatomide]	-0.36	2.61	1.85	1.64	-7.26%
Cc1ccc2c(c1)c1c3n2CCNC3CCC1 (stereo not given) [pirlindole]	-1.68	-2.42	-1.65	0.99	-3.66%
N=C(N)NCCC[C@H](N)C(=O)O [L-arginine]	2.26	3.4	-3.93	1.97	1.83%
CC1CCN(CCCC(=O)c2ccc(F)cc2)CC1 [melperone]	1.03	-0.88	-1.43	0.99	2.13%
CCCCCOc1ccc(-c2ccc(-c3ccc(C(=O)N[C@H]4C[C@@H](O)[C@@H](O)NC(=O)[C@@H]5[C@@H](O)[C@@H](C)CN5C(=O)[C@H]([C@@H](C)O)NC(=O)[C@H]([C@H](O)[C@@H](O)c5ccc(O)cc5)NC(=O)[C@@H]5C[C@@H](O)CN5C(=O)[C@H]([C@@H](C)O)NC4=O)cc3)cc2)cc1 [anidulafungin]	-3.73	0.49	1.56	0.77	-2.12%
C=C1C(=O)O[C@@H]2[C@H]3O[C@]3(C)CC/C=C(\C)CC[C@@H]12 [parthenolide-(alternate-stereo)]	0.91	-1.19	-2.99	2.8	23.8% (active)
Cc1cc2c(cc1C(F)(F)F)N(C(=O)Nc1ccc(Oc3cccnc3C)nc1)CC2	0.45	0.15	-0.25	0.74	-2.31%
COc1ccc(C2C(=O)c3ccccc3C2=O)cc1 [anisindione]	0.46	1.92	2.19	-3.04	-1.46%
C/C(=N\c1ccccc1N)c1c(C)cc(=O)n(O)c1O	-2.19	-2.18	-1.91	3.65	1.35%
O=C(c1ccccc1)C(O)c1ccccc1 (stereo not given) [benzoin]	0.3	0.27	-1.79	1.45	0.76%
Cc1ncc(NC(=O)c2ccc(CN3CCN(C)CC3)c(C(F)(F)F)c2)cc1Nc1nccc(-c2cccnc2)n1 [flumatinib]	2.56	-0.34	1.46	3.69	66.1% (active)
CN(C)Cc1cccc(N/C(=C2\C(=O)Nc3cc(C(N)=O)ccc32)c2ccccc2)c1	-2.86	2.55	0.04	2.08	2.55%
O=C(O)CSCC(=O)NC1CCSC1=O (stereo not given) [erdosteine]	1.03	2.17	1.67	-2.61	1.6%
